The list is not random: actives were taken first. Their share in the collection is about 21%.
Pf growth 96h: P. falciparum growth inhibition at 96 hours; 320,000 tested, 6.9% active; P. falciparum luciferase reporter growth, 96 h; Potency, µM (highest dose often 28.7 µM), inactives show top-dose activity change, negative = inhibition, most hits filed as inhibitors; note: potency is the fitted concentration of half-maximal effect; % is set by controls: 0 for no effect and ±100 for the full control effect
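Erythrocytes infected with luciferase-expressing P. falciparum were dispensed at 2% hematocrit and 0.05% parasitemia (final), then incubated with compounds 96 hours at 37 C in 5% CO2. Luminescence after detection reagent addition reported growth.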
Pf growth 48h: P. falciparum growth inhibition at 48 hours (one generation) | P. falciparum luciferase growth in erythrocytes, 48 h | Potency, µM (highest dose often 28.7 µM), for inactives: top-dose activity change, negative = inhibition, most hits filed as inhibitors | 310,000 tested, 5.9% active; note: potency is the fitted concentration of half-maximal effect; % is set by controls: 0 for no effect and ±100 for the full control effect
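First compound was added to culture medium, then infected red cells at 0.1% parasitemia and 2% hematocrit (final). After incubation at 37 C under 5% CO2, luciferase detection reagent was dispensed and light output recorded.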
Cycloheximide cs: affects cycloheximide protein synthesis inhibition readout, counter-screen | cell reporter, cycloheximide protein synthesis inhibition counterscreen | max response, % | 300,000 tested, 12% active; in the data active = max response mostly above about 13%, no sharp cut-off; inactive = mostly below about 14%; note: read at 38.3 µM for the half of the compounds with a filed dose; 0% is about no effect
Shiga toxin inh: inhibitors of Shiga toxin in Vero cells | inhibition, % at 38.7 µM | 290,000 tested, 9.2% active | Vero cells, Shiga toxin protein synthesis inhibition reporter; in the data active = inhibition mostly above about 28%, no sharp cut-off; inactive = mostly below about 43%; note: 0% is about no effect
NS1 inh: blocks influenza NS1 protein function | Potency, µM (doses to about 46.1 µM), for inactives: top-dose activity, positive = more growth | 270,000 tested, 0.4% active; calls by dose curve; note: potency is the fitted concentration of half-maximal effect; actives are rising curves; nearly all actives have a fitted effect of over 50% in size
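OD600 was taken as the measure of yeast growth restored by compound in an NS1-expressing S. cerevisiae strain. Cells had been washed out of glucose medium and diluted 1:100 into galactose -URA medium, pH 6.0.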
The depositor's hits bear a star; u = inconclusive; x = no result given. Unless noted, calls come from the whole dose curve; as a rule, active = well fitted inhibition curve with a large enough effect; inconclusive = small, poorly fitted or top-dose-only effect, or another doubt; inactive = no such curve, though single readings can be large or run the other way.

SMILES | Pf growth 96h | Pf growth 48h | Cycloheximide cs | Shiga toxin inh | NS1 inh
CCN(CC)c1ccc(C(=O)OCC(=O)Nc2ccccc2-c2ccccc2)cc1 | 10µM* | u | -1 | 7 | u
O=C(N/N=C/c1ccccc1)NC1CCCCC1 | 33% | 59% | 31* | 46 | -10%
O=C(NCc1ccc(Cl)cc1)C(=O)NCC1OCCN1S(=O)(=O)c1cc(F)ccc1F (configuration not stated) | u | 1% | -5 | -11 | 14%
CCN1CCN(c2ccc(NC(=O)c3ccc4c(c3)[nH]c(=O)n4Cc3ccc(F)cc3)cc2)CC1 | 13µM* | 7.4µM* | -3 | 10 | 28%
Cc1scc(C(=O)N/N=C/c2ccc([N+](=O)[O-])o2)c1C | 1.7µM* | 4.1µM* | 0 | 6 | -21%
CC(=O)N1CCN(C(=O)CSc2cc(C)c(Br)cc2C)CC1 | 34% | 71% | 34* | 48* | -10%
O=C(Cc1ncn[nH]1)NCCc1ccccc1 | 7.4µM* | x | -3 | -7 | 7%
CC1(C(=O)OCc2cc(=O)n3cc(Br)ccc3n2)CC1(Cl)Cl (configuration not stated) | 103% | 297% | 36* | 78* | -4%
O=C(CCCCC(=O)N1CCOCCOCCOCC1)OCc1ccccc1 | 49% | -10% | 4 | 7 | -2%
CC(C)Oc1ccc(NC(=O)c2ccncc2)cc1 | 66% | 35% | 19* | 63* | 4%
Cc1ccc(S(=O)(=O)NCC(=O)OCC(=O)N2CCN(C(=O)c3ccco3)CC2)cc1C | 12% | 30% | x | x | x
CCOc1ccc(CNC(=O)c2cc3oc4ccccc4c3n2C)cc1 | x | 12% | 13 | 33 | -30%
Cc1cc(/C=C2\SC(=S)NC2=O)c(C)n1C | 16% | 7% | -3 | -7 | -106%
COc1ccc(C(=O)O/N=C(\N)c2ccccn2)cc1 | -20% | -91% | -11 | -29 | -30%
COc1cc(OC)cc(OCC(O)Cn2cnc3cc(C)c(C)cc32)c1 (configuration not stated) | 10µM* | x | -2 | -14 | -31%
O=C(NCc1ccccc1)N1CCNCC1 | u | -12% | -1 | x | -3%
COc1ccc(CC(=O)N2CCN(c3ccccn3)CC2)cc1OC | x | -11% | -1 | 5 | 5%
CCC1CCCCN1S(=O)(=O)c1ccc(C(=O)N(CCCN(C)C)c2nc3cc4c(cc3s2)OCO4)cc1 (configuration not stated) | u | u | 6 | -6 | 3%
O=C(C1=C(O)C(=O)N(c2nc3ccc(Cl)cc3s2)C1c1ccco1)c1ccco1 (configuration not stated) | -11% | u | x | x | x
CCOC(=O)C(NC(=O)c1ccccc1Cl)(Nc1sc2c(c1C(N)=O)CCC2)C(F)(F)F (configuration not stated) | 4.1µM* | u | -2 | -25 | 12%
O=C(O)c1ccc(C(=O)Nc2cccc3cccnc23)cc1 | x | x | 10 | 29 | x
COc1ccc(CCn2c(N)c(C#N)c3nc4ccccc4nc32)cc1OC | 56% | 5.9µM* | 7 | -30 | -9%
O=S(=O)(c1ccc2nc(COc3ccc(Cl)cc3Cl)[nH]c2c1)N1CCOCC1 | 52% | x | 14* | 22 | -9%
CCOC(=O)c1ccc(NC(=O)c2ccc3c(c2)OCO3)cc1 | x | 13% | 19* | 28 | 8%
Cc1ccc(/C(O)=C2/C(=O)C(=O)N(CCN3CCOCC3)C2c2ccccn2)cc1 (configuration not stated) | 73% | 31% | 34* | 105* | u
NC(=O)C1CCN(C2CC(=O)N(c3ccc(F)c(Cl)c3)C2=O)CC1 (configuration not stated) | 45% | 6% | -5 | -30 | -147%
CC(C)NC(=O)C(=O)NCCC1CCCCN1S(=O)(=O)c1cccs1 (configuration not stated) | 13% | 34% | x | x | x

Source: PubChem
